Growth inhibition data for nine compounds are collected here from PubChem BioAssay (NCI).

Assay [1] is described as follows: NCI Yeast Anticancer Drug Screen. Data for the rad50 strain (AID 155).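 Note: 0% = growth of vehicle-only cultures of the same strain.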 The conditions noted are these: S. cerevisiae rad50 strain growth inhibition, active compounds read high. The method in brief: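 Cells are treated with compound, grown, and their growth is then scored against vehicle-only cultures of the same repair-deficient yeast strain.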
A short description of assay [2]: NCI Yeast Anticancer Drug Screen. Data for the mec2-1 strain (AID 157). As to conditions: S. cerevisiae mec2-1 strain, active compounds read high. The essentials:
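Test agents were screened against the mec2-1 yeast strain, with defined DNA repair or cell cycle alteration. Growth was scored as inhibition against vehicle-only controls.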

Assay [3] in a line: NCI Yeast Anticancer Drug Screen. Data for the sgs1 mgt1 strain (AID 161).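 Note: 0% = growth of cultures given vehicle only.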 As to conditions: S. cerevisiae sgs1 mgt1 strain, active compounds read high. The essentials: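 Test agents were incubated with a DNA-repair-mutant yeast strain. Growth was then read and compared against vehicle-treated controls.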
Assay [4] can be described thus: NCI Yeast Anticancer Drug Screen. Data for the cln2 rad14 strain (AID 165).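 Note: 0% = growth equal to vehicle treated cultures.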 As to conditions: S. cerevisiae cln2 rad14 strain, active compounds read high. The essentials:
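Growth of compound-exposed yeast (cln2 rad14 genotype) measured and expressed as inhibition relative to vehicle.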

A short description of assay [5]: NCI Yeast Anticancer Drug Screen. Data for the bub3 strain (AID 167). As to conditions: S. cerevisiae bub3 mutant strain, active compounds read high. The method in brief: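 Part of a panel of yeast mutants defective in DNA damage repair or cell cycle regulation. Each strain is grown with compound, and inhibition is calculated relative to solvent-treated cultures.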
Assay [6] in a line: NCI Yeast Anticancer Drug Screen. Data for the mlh1 rad18 strain (AID 175). The conditions noted are these: S. cerevisiae mlh1 rad18 strain growth inhibition, active compounds read high. The essentials: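 In this whole-cell yeast screen, a strain with altered DNA damage repair is challenged with compound, and its growth is measured against matched vehicle-treated controls.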
Where [7] appears, read: at 5.0 µM (retest, dose inferred, filed as 0.5).
The mark [8] stands for this setting: at 50.0 µM (retest, dose inferred, filed as 5.0).

This is part of a sample that, as a whole, favours compounds with a hit. Of some 79,000 tested, about 15% had one in any assay. Unmarked numbers belong to inactive results. Active and inactive are the calls of the source. Cut-off read from the data, not from the text of the source: active = growth inhibition above about 70%; inactive = the rest.

In the case of `CCOC(=O)C(=Cc1ccccc1Br)C(=O)OCC`, the growth inhibition in assay [1] (setting [7]) was 16%; in assay [1] (setting [8]), 92% (active); in assay [1] (at 50.0 µM), 78.5% (active); in assay [2] (setting [7]), 33%; in assay [2] (setting [8]), 94% (active); in assay [2] (at 50.0 µM), 92.5% (active). The growth inhibition in assay [3] (setting [7]) is 20%; in assay [3] (setting [8]), -18%; in assay [3] (at 50.0 µM) it was 96.5% (active); in assay [4] (setting [7]), 17%; in assay [4] (setting [8]), 93% (active); in assay [4] (at 50.0 µM), 67.8%. The growth inhibition was 26% in assay [5] (setting [7]); 96% (active) in assay [5] (setting [8]); 95.7% (active) in assay [5] (at 50.0 µM); 14% in assay [6] (setting [7]); 97% (active) in assay [6] (setting [8]); 96.2% (active) in assay [6] (at 50.0 µM).
Take `CCC(C)(C)NCCCCCNc1cc(OC)cc2cccnc12`: the growth inhibition in assay [1] (setting [7]) is -2%; in assay [1] (setting [8]) it was 67%; in assay [1] (at 50.0 µM), 76.2% (active); in assay [2] (setting [7]) it was -5%; in assay [2] (setting [8]), 0%; in assay [2] (at 50.0 µM) it was 40.2%. Further, the growth inhibition in assay [3] (setting [7]) is 4%; in assay [3] (setting [8]), 22%; in assay [3] (at 50.0 µM), 56.4%; in assay [4] (setting [7]) it was 0%; in assay [4] (setting [8]), 9%; in assay [4] (at 50.0 µM), 21.4%. The growth inhibition in assay [5] (setting [7]) is 6%; in assay [5] (setting [8]), 36%; in assay [5] (at 50.0 µM), 79% (active); in assay [6] (setting [7]) it was 2%; in assay [6] (setting [8]), 16%; in assay [6] (at 50.0 µM), 68.8%.
Regarding `O=C1C(=O)c2ccccc2C=C1Br`, the growth inhibition in assay [1] (setting [7]) is 50%; in assay [1] (setting [8]), 99% (active); in assay [1] (at 50.0 µM), 99% (active); in assay [2] (setting [7]), 91% (active); in assay [2] (setting [8]) it was 99% (active); in assay [2] (at 50.0 µM), 99.2% (active). Further, the growth inhibition in assay [3] (setting [7]) was 75% (active); in assay [3] (setting [8]), 99% (active); in assay [3] (at 50.0 µM), 99.2% (active); in assay [4] (setting [7]), 67%; in assay [4] (setting [8]) it was 99% (active); in assay [4] (at 50.0 µM) it was 98.2% (active). In addition, the growth inhibition in assay [5] (setting [7]) was 93% (active); in assay [5] (setting [8]), 99% (active); in assay [5] (at 50.0 µM), 98.7% (active); in assay [6] (setting [7]) it was 85% (active); in assay [6] (setting [8]), 99% (active); in assay [6] (at 50.0 µM), 98.8% (active).
Consider `COc1cc(OC)c(C2CC(C)(OC)Oc3cc4c(cc32)OCO4)c(OC)c1` (configuration not stated), for which the growth inhibition in assay [1] (setting [7]) is 4%; in assay [1] (setting [8]), 10%; in assay [1] (at 50.0 µM), 4.35%; in assay [2] (setting [7]), 6%; in assay [2] (setting [8]), 3%; in assay [2] (at 50.0 µM), 17.1%. Moreover, the growth inhibition in assay [3] (setting [7]) was 2%; in assay [3] (setting [8]), 12%; in assay [3] (at 50.0 µM), 3.8%; in assay [4] (setting [7]), 5%; in assay [4] (setting [8]), -4%; in assay [4] (at 50.0 µM) it was 5.45%. In addition, the growth inhibition in assay [5] (setting [7]) is 0%; in assay [5] (setting [8]) it was -1%; in assay [5] (at 50.0 µM) it was -2.6%; in assay [6] (setting [7]) it was 5%; in assay [6] (setting [8]), 19%; in assay [6] (at 50.0 µM), 27.9%.
On to `COc1ccc(C(=O)O)c(-c2c(C(=O)O)ccc(OC)c2OC(C)=O)c1`, for which the growth inhibition was 3% in assay [1] (setting [7]); 1% in assay [1] (setting [8]); 16.5% in assay [1] (at 50.0 µM); -5% in assay [2] (setting [7]); 9% in assay [2] (setting [8]); 3.05% in assay [2] (at 50.0 µM). The growth inhibition in assay [3] (setting [7]) is -18%; in assay [3] (setting [8]), 7%; in assay [3] (at 50.0 µM), -3.85%; in assay [4] (setting [7]), 2%; in assay [4] (setting [8]), -2%; in assay [4] (at 50.0 µM) it was 63.7%. Besides, the growth inhibition in assay [5] (setting [7]) was 0%; in assay [5] (setting [8]) it was -5%; in assay [5] (at 50.0 µM) it was 73% (active); in assay [6] (setting [7]), 14%; in assay [6] (setting [8]), 13%; in assay [6] (at 50.0 µM), 54.6%.
Turning to `Oc1c(Cl)ccc2cccnc12`, the growth inhibition in assay [1] (setting [7]) is 97% (active); in assay [1] (setting [8]), 98% (active); in assay [1] (at 50.0 µM), 92% (active); in assay [2] (setting [7]) it was 98% (active); in assay [2] (setting [8]) it was 99% (active); in assay [2] (at 50.0 µM), 93.8% (active). For the same compound, the growth inhibition is 91% (active) in assay [3] (setting [7]); 80% (active) in assay [3] (setting [8]); 94.1% (active) in assay [3] (at 50.0 µM); 98% (active) in assay [4] (setting [7]); 97% (active) in assay [4] (setting [8]); 92.5% (active) in assay [4] (at 50.0 µM). The growth inhibition was 99% (active) in assay [5] (setting [7]); 99% (active) in assay [5] (setting [8]); 92.8% (active) in assay [5] (at 50.0 µM); 95% (active) in assay [6] (setting [7]); 98% (active) in assay [6] (setting [8]); 91.7% (active) in assay [6] (at 50.0 µM).
Take `CN(C(=O)c1ccccc1)C1(COC(=O)c2ccccc2)CCCCC1`: the growth inhibition in assay [1] (setting [7]) is -6%; in assay [1] (setting [8]) it was 3%; in assay [1] (at 50.0 µM), 16.1%; in assay [2] (setting [7]), -28%; in assay [2] (setting [8]) it was -9%; in assay [2] (at 50.0 µM), -5.95%. Besides, the growth inhibition was -25% in assay [3] (setting [7]); -11% in assay [3] (setting [8]); -2.75% in assay [3] (at 50.0 µM); 1% in assay [4] (setting [7]); 1% in assay [4] (setting [8]); 21.3% in assay [4] (at 50.0 µM). For the same compound, the growth inhibition in assay [5] (setting [7]) is 21%; in assay [5] (setting [8]), 28%; in assay [5] (at 50.0 µM), 65.7%; in assay [6] (setting [7]), 16%; in assay [6] (setting [8]), 6%; in assay [6] (at 50.0 µM), 9.9%.
In the case of `COC(=O)c1c(/C(=N/Nc2ccc([N+](=O)[O-])cc2)[N+](=O)[O-])ssc1=N`, the growth inhibition in assay [1] (setting [7]) was 14%; in assay [1] (setting [8]), 37%; in assay [1] (at 50.0 µM) it was 21.1%; in assay [2] (setting [7]) it was 0%; in assay [2] (setting [8]), 44%; in assay [2] (at 50.0 µM), 24.9%. The growth inhibition was 13% in assay [3] (setting [7]); 60% in assay [3] (setting [8]); 27.6% in assay [3] (at 50.0 µM); 6% in assay [4] (setting [7]); 23% in assay [4] (setting [8]); 27.9% in assay [4] (at 50.0 µM). Further, the growth inhibition is 6% in assay [5] (setting [7]); 40% in assay [5] (setting [8]); 24.9% in assay [5] (at 50.0 µM); 15% in assay [6] (setting [7]); 54% in assay [6] (setting [8]); 70.9% (active) in assay [6] (at 50.0 µM).
With `O=c1cccccc1O.O=c1cccccc1O.O=c1cccccc1O.[Ru]`, the growth inhibition in assay [1] (setting [7]) is 29%; in assay [1] (setting [8]), 64%; in assay [1] (at 50.0 µM), 87.5% (active); in assay [2] (setting [7]), 32%; in assay [2] (setting [8]), 90% (active); in assay [2] (at 50.0 µM), 96.2% (active). The growth inhibition in assay [3] (setting [7]) is 49%; in assay [3] (setting [8]) it was 81% (active); in assay [3] (at 50.0 µM), 91.5% (active); in assay [4] (setting [7]) it was 11%; in assay [4] (setting [8]) it was 36%; in assay [4] (at 50.0 µM), 26.4%. The growth inhibition is -11% in assay [5] (setting [7]); -9% in assay [5] (setting [8]); 15.8% in assay [5] (at 50.0 µM); 55% in assay [6] (setting [7]); 81% (active) in assay [6] (setting [8]); 95.1% (active) in assay [6] (at 50.0 µM).
